# High-throughput results (PubChem)
# DUX4 txn inh – inhibitors of DUX4-driven ZSCAN4 reporter expression, primary screen, 293T cells, Gaussia and Italica luciferase; activity change, negative = inhibition, % (no concentration beside the values); actives 0.8% (n = 37,000); 293T-iDUX4 ZSCAN4-Gaussia luciferase reporter, 24 h; hits give low values; AID 1224904, 2016;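 active = mean inhibition of at least 10% in the main channel, exceeding the control channel by a set limit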
# Numbers stand for hits; n = inactive. Shown is part of a subset that was picked to be rich in hits.
SMILES,DUX4 txn inh
COc1ccc2c3c([nH]c2c1)[C@H](CO)N(Cc1cc(F)ccc1F)CC31CN(C(=O)C2CCC2)C1,-73.8
N#Cc1ccc(-c2ccc(C3[C@H]4CNC[C@@H]3N4C(=O)Nc3ccccc3F)cc2)cc1 (some centres undefined),n
C[C@@H]1CCCCO[C@H](CN(C)Cc2ccc(C(=O)Nc3ccccc3N)cc2)[C@@H](C)CN([C@H](C)CO)C(=O)c2cc(NS(=O)(=O)c3cn(C)cn3)ccc2O1,n
C[C@H](NC(=O)C[C@H]1C[C@@H]2c3cc(NC(=O)NC4CCCCC4)ccc3O[C@@H]2[C@@H](CO)O1)c1ccccc1,n
OC[C@H]1[C@@H](c2ccc(-c3cccc(F)c3)cc2)[C@H]2CN(Cc3cncnc3)CCCCN21,n
CN(C)C(=O)c1ccc(-c2ccc(C3[C@@H]4CN(C(=O)Nc5ccc(Cl)cc5)C[C@H]3N4)cc2)cc1 (some centres undefined),n
OC[C@@H]1[C@@H](c2ccc(C#Cc3cccnc3)cc2)[C@H]2CN(Cc3ccccc3F)CCCCN12,-45.3
COc1ccccc1-c1ccc([C@H]2[C@@H](C#N)N(C(=O)C3CCC3)[C@@H]2CO)cc1,n
COC(=O)C[C@@H]1C[C@H]2c3cc(NC(=O)CC4CC4)ccc3O[C@H]2[C@@H](CO)O1,n
COc1ccc2c3c(n(C)c2c1)[C@@H](CO)N(CC1CC1)CC31CCN(C(=O)c2cccnc2)CC1,n
O=C(C1CCC1)N1CC2(C1)[C@H](c1ccccc1)[C@H](CO)N2Cc1ccccc1F,n
C[C@@H]1CN([C@@H](C)CO)C(=O)CCCn2nncc2CO[C@@H]1CN(C)Cc1ccc(C(=O)O)cc1,n
COc1cccc(S(=O)(=O)N(C)C[C@H]2Oc3cc(Br)ccc3S(=O)(=O)N([C@@H](C)CO)C[C@H]2C)c1,n
Cc1cccc(-c2ccc(C3[C@@H]4CNC[C@H]3N4)cc2)c1 (some centres undefined),n
C[C@H]1CN([C@@H](C)CO)C(=O)c2cc(C#CC3(O)CCCC3)cnc2O[C@H]1CN(C)Cc1ccccc1,n
OC[C@@H]1[C@@H](c2ccc(-c3cccc(F)c3)cc2)[C@@H]2CN(Cc3cncnc3)CCCCN12,n
CCNC(=O)[C@@H]1[C@@H](CO)[C@@H]2Cn3c(cccc3=O)[C@H]1N2C(=O)C1CCC1,n
CS(=O)(=O)N1CC(=O)N2[C@H](CO)[C@@H](c3ccc(C#CCC4CCCC4)cc3)[C@H]2C1,n
COc1ccc2c3c([nH]c2c1)[C@H](CO)N(Cc1ccccc1F)CC31CN(C)C1,n
Cc1cccc(-c2ccc([C@@H]3[C@@H](CO)N4CCCCN(CCC(F)(F)F)C[C@H]34)cc2)c1,n
C[C@H](CO)N1C[C@H](C)[C@H](CN(C)Cc2ccc(C(=O)Nc3ccccc3N)cc2)OCc2cnnn2CCCC1=O,-16.0
C[C@H](NC(=O)C[C@H]1CC[C@H]2[C@@H](COC[C@@H](O)CN2Cc2cc(F)ccc2F)O1)c1ccccc1,n
COCC(=O)N1C[C@H]2[C@@H](c3ccccc31)[C@@H](CO)N2C(=O)c1ccccc1F,n
C[C@H]1CN([C@@H](C)CO)C(=O)c2cccc(NS(C)(=O)=O)c2O[C@H]1CN(C)Cc1ccc(-c2ccccc2)cc1,n
O=S(=O)(c1ccc(-c2ccccc2)cc1)N1[C@@H]2CNC[C@H]1C2c1ccc(-c2ccccc2)cc1 (some centres undefined),n
SMILES,DUX4 txn inh
C[C@H]1CN([C@@H](C)CO)C(=O)CCCn2nncc2CO[C@H]1CN(C)Cc1ccc(C(=O)O)cc1,n
Cc1cccc(-c2ccc([C@H]3[C@@H](CO)N4CCCCN(CCC(F)(F)F)C[C@H]34)cc2)c1,-39.3
CCCNC(=O)Nc1ccc2c(c1)C(=O)N(C)C[C@H](OC)[C@H](C)CN(Cc1ccccn1)[C@H](C)CO2,n
C[C@H](CO)N1C[C@H](C)[C@H](CN(C)S(=O)(=O)c2cn(C)cn2)OCc2ccccc2-c2ccccc2C1=O,n
O=C(C1CC1)N1CCCCN2[C@H](CO)[C@H](c3ccc(C#CC4CCCC4)cc3)[C@H]2C1,n
O=C(Nc1ccccc1F)N1CCCCN2[C@H](CO)[C@@H](c3ccc(C#Cc4cccnc4)cc3)[C@H]2C1,n
